C_diff_growth = C. difficile growth inhibitors, primary screen, HTS; Clostridium difficile clinical isolate growth, OD600, 24 h; hits give low values; growth activity, negative = inhibition, % at 16 µg/mL (by protocol); 86,000 tested, 0.25% active;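 active = mean growth activity at or below -80% and every replicate also at or below -80%; inconclusive = mean at or below -80% but some replicate above -80%; inactive = mean growth activity above -80%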
T_cruzi_growth-1 = T. cruzi intracellular proliferation inhibitors, primary screen, cell-based, beta-gal Tulahuen parasites, NIH3T3 host, luminescence. inhibition, % at 8.34 µM. AID 624255, 2012. 77,000 tested, 5.9% active. T. cruzi beta-gal in NIH3T3, GalScreen luminescence, 90 h;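 active = mean inhibition above about 93%, with at least 55% of replicates each passing it, limit read from the data, passing the limit was not always enough; inconclusive = only one of those two conditions holds; inactive = neither condition holds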
Pf_Dd2_inh = P. falciparum Dd2 growth inhibitors, primary screen, SYBR Green fluorescence, single dose replicates; 72 h; hits give low values; activity change, % at 10 µM; 94,000 tested, 2.3% active; AID 1159554, 2015; in the data active = activity change below about -80%; inconclusive = no clear call, values can overlap the other calls
T_cruzi_growth-2 = T. cruzi intracellular proliferation inhibitors, confirmation, cell-based, NIH3T3 host, beta-gal parasite, luminescence, cherry-pick; 5,600 tested, 72% active; T. cruzi beta-gal in NIH3T3, GalScreen luminescence, 90 h; shares compounds with T_cruzi_growth-1; inhibition, % at 8.35 µM;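 active = mean replicate inhibition above about 95% and at least 55% of replicates individually reaching it, limit read from the data; inconclusive = only one of the two criteria is met; inactive = neither criterion is met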
T_cruzi_growth-3 = inhibitors of intracellular T. cruzi replication, confirmation, NIH3T3 host cells, beta-gal parasites, cherry-pick, set 2. T. cruzi beta-gal in NIH3T3, GalScreen luminescence, 90 h. inhibition, % at 2.09 µM. shares compounds with T_cruzi_growth-1. AID 651740, 2012. 5,600 tested, 21% active;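 active = mean inhibition above about 95%, with at least 55% of replicates also reaching it, limit read from the data; inconclusive = meets just one of the two conditions; inactive = meets neither condition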
3T3_cytotox = cytotoxicity in mouse NIH/3T3 fibroblasts, confirmation, cytotoxicity control for T. cruzi proliferation inhibitor project, cell-based, cherry-pick, single point; NIH/3T3 viability, CellTiter-Glo ATP luminescence, 90 h; 5,600 tested, 14% active; cytotoxicity (signal decrease), % at 8.35 µM; shares compounds with T_cruzi_growth-1; AID 651742, 2012;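 active = mean signal decrease across replicates above about 35% based on untreated-well scatter, with enough replicates individually passing, limit read from the data; inconclusive = no rule stated though some were filed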
NIH3T3_tox_2 = NIH/3T3 fibroblast cytotoxicity, confirmation, cytotoxicity control, cell-based, cherry-pick, single point, set 2; NIH/3T3 viability, CellTiter-Glo ATP luminescence, 90 h; 5,600 tested, 56% active; shares compounds with T_cruzi_growth-1; inhibition, % at 24.9 µM;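 active = mean loss of cell viability signal at or above a set limit, and enough replicates individually reaching it; inconclusive = meets only the mean limit or only the replicate share; inactive = meets neither condition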
Numbers stand for hits; i = inactive; ? = inconclusive; nt = no result given. Sampled rows, rich in hits. Any-hit rate of the full collection: about 6.7%.

SMILES C_diff_growth T_cruzi_growth-1 Pf_Dd2_inh T_cruzi_growth-2 T_cruzi_growth-3 3T3_cytotox NIH3T3_tox_2
CC(=O)N(Cc1cccc(F)c1)C[C@@H]1[C@@H](c2ccccc2)[C@@H](CO)N1C(C)=O i nt i nt nt nt nt
C[C@H]1CN([C@@H](C)CO)S(=O)(=O)c2ccc(C3=CCCC3)cc2O[C@@H]1CN(C)S(C)(=O)=O nt i i nt nt nt nt
O=C(Nc1ccccc1F)N1CC(=O)N2[C@H](C1)[C@@H](c1ccc(C#CC3CCCC3)cc1)[C@@H]2CO i nt i nt nt nt nt
Cc1noc(C)c1NC(=O)Nc1ccc2c(c1)CC(=O)N([C@@H](C)CO)C[C@H](C)[C@@H](CN(C)S(=O)(=O)c1ccc(Cl)cc1)O2 i i i nt nt nt nt
C[C@H](CO)N1C[C@H](C)[C@H](CN(C)Cc2ccc3c(c2)OCO3)OCCCC[C@H](C)Oc2ccc(NC(=O)Nc3cccc4ccccc34)cc2C1=O nt 107 i 104 97 i 45
C[C@@H]1CCCCO[C@H](CN(C)CC2CCCCC2)[C@H](C)CN([C@@H](C)CO)C(=O)c2cc(NC(=O)c3ccncc3)ccc2O1 nt i i nt nt nt nt
C[C@@H]1CN([C@H](C)CO)S(=O)(=O)c2ccc(C#CC3CC3)cc2O[C@H]1CN(C)Cc1ccc(F)cc1 i nt i nt nt nt nt
C[C@@H]1CCCCO[C@@H](CN(C)Cc2ccc3c(c2)OCO3)[C@@H](C)CN([C@H](C)CO)C(=O)c2cc(NS(=O)(=O)c3ccc(Cl)cc3)ccc2O1 nt i i nt nt nt nt
C[C@@H]1CCCCO[C@H](CN(C)Cc2ccc3c(c2)OCO3)[C@H](C)CN([C@H](C)CO)C(=O)c2cc(NC(=O)Nc3cccc4ccccc34)ccc2O1 i 136 -84 107 118 ? 94
C[C@@H]1CN([C@@H](C)CO)C(=O)c2cc(C#Cc3ccccc3F)cnc2O[C@H]1CN(C)S(=O)(=O)c1ccccc1F i 108 i 115 105 i 68
N#C[C@H]1[C@H](c2ccc(C#Cc3ccccc3F)cc2)[C@H](CO)N1C(=O)C1CCC1 i i i nt nt nt nt
CN(C)C(=O)[C@H]1[C@H](CO)[C@H]2Cn3c(ccc(-c4ccccc4)c3=O)[C@@H]1N2Cc1ccccn1 i i nt nt nt nt nt
C[C@@H]1CCCCO[C@@H](CN(C)S(=O)(=O)c2cccs2)[C@@H](C)CN([C@H](C)CO)C(=O)c2cc(NS(=O)(=O)c3ccc(F)cc3)ccc2O1 i i nt nt nt nt nt
C[C@@H]1CN([C@@H](C)CO)C(=O)c2cc(C#Cc3ccccn3)cnc2O[C@@H]1CN(C)Cc1cncnc1 i ? i 104.2 i i i
O=C(Nc1ccccc1)N1CCCCN2[C@@H](CO)[C@H](c3ccc(-c4ccccc4F)cc3)[C@@H]2C1 i i i nt nt nt nt
C[C@@H]1CN([C@H](C)CO)C(=O)Cc2cc(NC(=O)Nc3cccc4ccccc34)ccc2O[C@@H]1CN(C)Cc1ccc(-c2ccccc2)cc1 i 98 i 112 i i ?
O=C(c1ccccc1)N1CC[C@@H]2[C@@H](CO)Nc3ccc(-c4ccccc4F)cc3[C@@H]21 i 108 i 108 i i ?
COc1ccc(C#Cc2ccc([C@H]3[C@@H](CO)N4CCCCN(C(=O)c5ccncc5)C[C@@H]34)cc2)cc1 i 116 i 104 i i i
C[C@H](CO)N1C[C@H](C)[C@H](CN(C)C(=O)Cc2cccnc2)Oc2ncc(-c3ccccc3)cc2C1=O nt i i nt nt nt nt
C[C@@H]1CN([C@@H](C)CO)C(=O)c2cc(NC(=O)CCC(F)(F)F)ccc2O[C@@H]1CN(C)C(=O)Nc1ccc(C(F)(F)F)cc1 i nt i nt nt nt nt
CN(C)C(=O)C[C@H]1CC[C@@H]2[C@@H](COc3ccc(NC(=O)C4CCCCC4)cc3C(=O)N2C)O1 i i i nt nt nt nt
CCS(=O)(=O)N1CCCCN2[C@H](CO)[C@H](c3ccc(-c4cccc(C#N)c4)cc3)[C@@H]2C1 i i i nt nt nt nt
C[C@H](CO)N1C[C@H](C)[C@H](CN(C)Cc2ccncc2)OCCCC[C@H](C)Oc2ccc(NC(=O)Nc3ccc4c(c3)OCO4)cc2C1=O i i i nt nt nt nt
C[C@@H]1CCCCO[C@@H](CN(C)C(=O)Nc2ccccc2)[C@@H](C)CN([C@@H](C)CO)C(=O)c2cc(NC(=O)Cc3ccccc3)ccc2O1 nt i i nt nt nt nt
O=C(C[C@H]1C[C@@H]2c3cc(NC(=O)Nc4ccc(C(F)(F)F)cc4)ccc3O[C@@H]2[C@@H](CO)O1)NCc1cc(F)ccc1F i 156 i i i i i
SMILES C_diff_growth T_cruzi_growth-1 Pf_Dd2_inh T_cruzi_growth-2 T_cruzi_growth-3 3T3_cytotox NIH3T3_tox_2
COc1ccc(NC(=O)Nc2ccc3c(c2)C(=O)N([C@H](C)CO)C[C@H](C)[C@H](CN(C)Cc2ccc(Cl)c(Cl)c2)OCCCC[C@H](C)O3)cc1 i 126.1 i 95.2 113.8 i i
C[C@@H]1CN([C@@H](C)CO)C(=O)c2cc(NS(=O)(=O)c3ccc(F)cc3)ccc2O[C@@H](C)CCCCO[C@@H]1CN(C)Cc1ccc(C(=O)O)cc1 i i i nt nt nt nt
COc1ccccc1-c1cnc2c(c1)C(=O)N([C@@H](C)CO)C[C@@H](C)[C@@H](CN(C)Cc1ccc(F)cc1)O2 i nt i nt nt nt nt
C[C@@H]1CCCCO[C@@H](CN(C)S(=O)(=O)c2cccs2)[C@H](C)CN([C@@H](C)CO)C(=O)c2cc(N(C)C)ccc2O1 i i nt nt nt nt nt
COc1ccc(S(=O)(=O)N(C)C[C@H]2Oc3ccc(NS(=O)(=O)c4ccccc4)cc3C(=O)N([C@@H](C)CO)C[C@@H]2C)cc1 i i i nt nt nt nt
C[C@H]1CN([C@@H](C)CO)S(=O)(=O)c2ccc(-c3ccncc3)cc2O[C@@H]1CN(C)Cc1ccc(Oc2ccccc2)cc1 i ? i i 107 86 103
C[C@H](CO)N1C[C@H](C)[C@H](CN(C)Cc2ccc(C(F)(F)F)cc2)Oc2c(NC(=O)c3ccc(-c4nccs4)cc3)cccc2C1=O nt ? i 108 i i i
C[C@H](CO)N1C[C@H](C)[C@@H](CN(C)C(=O)c2ccccc2)OCCCC[C@H](C)Oc2ccc(N(C)C)cc2C1=O i i i nt nt nt nt
COc1cccc(-c2ccc([C@@H]3[C@@H](CO)N4CCCCN(C(=O)c5ccc6c(c5)OCO6)C[C@H]34)cc2)c1 i i i nt nt nt nt
CO[C@@H]1CN(C)C(=O)c2ccc(NC(=O)NC3CCCCC3)cc2OC[C@@H](C)N(CC2CC2)C[C@H]1C nt nt i nt nt nt nt
CC(C)NC(=O)N1CC[C@@H]2[C@@H](CO)N(C)c3ccc(-c4ccc(F)cc4)cc3[C@@H]21 i 100 i 105 101 i 49

Source: PubChem BioAssay
